Measurements taken from PubChem BioAssay (NCATS).
Results filed as inconclusive are left out. Activity calls are given as the source filed them. Calls follow the shape of the dose curve; as a rule, active = well fitted inhibition curve with a large enough effect; inconclusive = small, poorly fitted or top-dose-only effect; inactive = flat fitted curve, though single readings scatter.

Experiments:
Experiment in all cases: qHTS profiling for inhibitors of Plasmodium falciparum proliferation (AID 504749); also: nearly all actives have a fitted effect of over 60% in size
Settings in all cases: P. falciparum in erythrocytes, SYBR Green DNA, 72 h; series mostly up to 28.7 µM
CP262 = system: CP262
How it was run: (§1)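 P. falciparum-infected erythrocytes (0.3% parasitemia, 2.5% hematocrit) incubated with compound 72 h at 37 C, 5% CO2. Parasite DNA detected by SYBR Green after lysis, overnight at room temperature; normalised to 0.29 uM artemisinin and DMSO.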

CP265 = system: CP265
How it was run: as §1

CP266 = system: CP266
How it was run: as §1

CP268 = system: CP268
How it was run: as §1

CP269 = system: CP269
How it was run: as §1

CP286 = system: CP286
How it was run: as §1

CP291 = system: CP291
How it was run: as §1

CP297 = system: CP297
How it was run: as §1

CP305 = system: CP305
How it was run: as §1

CP315 = system: CP315
How it was run: as §1

CP325 = system: CP325
How it was run: as §1

CP335 = system: CP335
How it was run: as §1

DFO2036 = system: DFO2036
How it was run: as §1

DIV14 = system: DIV14
How it was run: as §1

DIV17 = system: DIV17
How it was run: as §1

DIV30 = system: DIV30
How it was run: as §1

Dd2 = system: Dd2
How it was run: as §1

ECU = system: ECU
How it was run: as §1

FAB9 = system: FAB9
How it was run: as §1

GB4 = system: GB4
How it was run: as §1

HB3 = system: HB3
How it was run: as §1

ICS = system: ICS
How it was run: as §1

JCK = system: JCK
How it was run: as §1

N140 = system: N140
How it was run: as §1

P93_24 = system: P93_24
How it was run: as §1

P94_40 = system: P94_40
How it was run: as §1

PAD = system: PAD
How it was run: as §1

PC15 = system: PC15
How it was run: as §1

PC26 = system: PC26
How it was run: as §1

PC49 = system: PC49
How it was run: as §1

SC27B = system: SC27B
How it was run: as §1

TAB109 = system: TAB109
How it was run: as §1

TAB113 = system: TAB113
How it was run: as §1

TAB165 = system: TAB165
How it was run: as §1

W2 = system: W2
How it was run: as §1

Measured: Potency
Potency is read from the fitted curve at half-maximal effect.

CC[C@]1([C@H]2O[C@@H]([C@@H]3O[C@](O)(CO)[C@@H](C)C[C@H]3C)C[C@H]2C)CC[C@@H]([C@]2(C)CC[C@@]3(C[C@@H](O)[C@@H](C)[C@@H]([C@H](C)[C@H](OC)[C@H](C)C(=O)O)O3)O2)O1
active: CP262 26.9 nM | CP265 31.6 nM | CP266 53.6 nM | CP268 37.9 nM | CP269 33.8 nM | CP286 22.4 nM | CP291 19 nM | CP297 33.8 nM | CP305 33.8 nM | CP315 33.8 nM | CP325 30.1 nM | CP335 19 nM | DFO2036 35.5 nM | DIV14 33.8 nM | DIV17 26.9 nM | DIV30 37.9 nM | Dd2 39.8 nM | ECU 50.1 nM | FAB9 70.8 nM | GB4 26.9 nM | HB3 44.7 nM | ICS 20 nM | JCK 70.8 nM | N140 39.8 nM | P93_24 44.7 nM | P94_40 25.1 nM | PAD 63.1 nM | PC15 56.2 nM | PC26 23.9 nM | PC49 70.8 nM | SC27B 50.1 nM | TAB109 31.6 nM | TAB113 50.1 nM | TAB165 112 nM | W2 19 nM
